Compound activity as filed in PubChem BioAssay.
Pf growth 96h: P. falciparum growth inhibition at 96 hours | P. falciparum luciferase reporter growth, 96 h | Potency, µM (doses to about 28.7 µM), hits mostly inhibitors | actives 6.9% (n = 320,000) | AID 504834
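Infected RBCs, 2% Hct / 0.05% parasitemia final; luciferase-reporter P. falciparum; cpd 96 h, 37 C, 5% CO2; luciferase detection reagent; luminescence.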
Pf growth 48h: inhibits P. falciparum growth in the first generation, 48 h. P. falciparum luciferase growth in erythrocytes, 48 h. Potency, µM (series often up to 28.7 µM), actives largely listed as inhibitors. actives 5.9% (n = 310,000). AID 504832
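Compounds are pin-transferred into medium, infected erythrocytes (2% hematocrit, 0.1% parasitemia final) are added, and plates sit one parasite generation at 37 C in 5% CO2. Detection reagent is then added and luminescence measured.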
Sm TGR inh: blocks Schistosoma mansoni thioredoxin glutathione reductase; Q962Y6; actives 3% (n = 360,000); Potency, µM (titrated, usually from 114 µM), hits mostly inhibitors; purified TGR, DTNB reduction, TNB absorbance 405 nm; further: nearly all actives have a fitted effect of over 60% in size
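First, TGR (20 nM dispensed) and NADPH were mixed with compound. Second, a 15 min room-temperature incubation followed. Third, further NADPH and then DTNB were added to start the reaction. Finally, TNB absorbance was monitored kinetically.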
FBPA Giardia inh: Giardia lamblia aldolase inhibition; actives 0.71% (n = 290,000); purified Giardia FBPA; Potency, µM (series often up to 59.6 µM), most hits filed as inhibitors; further: nearly all actives have a fitted effect of over 55% in size
Target sequence (A8B2U2 whole entry, looked up): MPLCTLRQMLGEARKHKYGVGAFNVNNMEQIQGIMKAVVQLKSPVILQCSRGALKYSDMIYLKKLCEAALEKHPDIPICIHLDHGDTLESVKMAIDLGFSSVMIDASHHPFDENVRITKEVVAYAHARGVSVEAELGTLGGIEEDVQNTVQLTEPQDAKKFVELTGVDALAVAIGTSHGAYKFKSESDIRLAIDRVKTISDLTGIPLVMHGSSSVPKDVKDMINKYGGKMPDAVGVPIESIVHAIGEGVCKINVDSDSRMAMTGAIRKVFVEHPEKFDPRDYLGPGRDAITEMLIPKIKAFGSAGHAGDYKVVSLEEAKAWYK
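Giardia FBPA (40 nM reagent) was preincubated 10 min at RT with compound (up to 57.5 uM final), then substrate plus GAPDH/TPI/NAD/arsenate coupling system with diaphorase/resazurin was added; resorufin fluorescence (525/598 nm) was read after 20 min.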
HCMV antiviral: human cytomegalovirus inhibition | HFF cells, HCMV-luciferase reporter, 72 h; hits give low values | activity change, negative = inhibition, % at 57.5 µM | actives 4.5% (n = 410,000) | AID 1259415; in the data active means activity change below about -60%; inconclusive means no clear call, values can overlap the other calls; inactive means above about -39%
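Two compound doses tested in HFFs infected with HCMV-luciferase, MOI 1 PFU/cell, 72 h at 37C. Lysate luminescence read with OneGlo; data normalized against buffer-only and 10uM Salinomycin inhibitor controls.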
Of the large screens only hits and unclear results are named; the others gave an inactive call. The list is not random: actives were taken first. Their share in the collection is about 14%. Unless noted, the call rests on the fitted dose curve; in most records, active means well fitted curve in the direction sought with a large enough effect; inconclusive means small, poorly fitted or top-dose-only effect, or another doubt; inactive means no such curve, though single readings can be large; an effect the other way counts as inactive or inconclusive.

C[C@H](CO)N1C[C@H](C)[C@@H](CN(C)Cc2cccnc2)Oc2ncc(-c3cccc(C#N)c3)cc2C1=O	none (no result: Pf growth 96h, Pf growth 48h, Sm TGR inh, FBPA Giardia inh)
CC(C)c1ccc(C(=O)CSc2n[nH]c(-c3ccncc3)n2)cc1	Pf growth 96h 2.6µM (no result: Pf growth 48h)
COc1ccc(C)cc1Nc1n[n+](-c2ccccc2)c(-c2ccc(OC)c(OC)c2OC)s1	Pf growth 96h 1µM, Pf growth 48h inconclusive, HCMV antiviral inconclusive
Cc1cc2nc(-c3ccccc3Br)n(C(C(=O)NC(C)(C)C)c3ccccc3)c2cc1C (centres undefined)	HCMV antiviral -99 (no result: Pf growth 96h, Pf growth 48h, Sm TGR inh, FBPA Giardia inh)
CCCN(CCC)C(C(=O)Nc1cccc(OC)c1)c1ccccc1 (centres undefined)	Pf growth 96h 13µM, Pf growth 48h inconclusive
CC(=O)Oc1ccc(C(=O)[C@H]2[C@H]3C(=O)N(c4ccccc4)C(=O)[C@H]3[C@@H]3C=CC=NN32)cc1	Sm TGR inh inconclusive, FBPA Giardia inh inconclusive
CCn1cc(C2=NOC(C(=O)Nc3cc(OC)c(Cl)cc3OC)C2)c(C)n1 (centres undefined)	Pf growth 48h inconclusive
C=CCn1c2ccccc2c(=O)c2cc(C#Cc3ccsc3)ccc21	Pf growth 96h 0.33µM, Pf growth 48h 0.046µM, Sm TGR inh inconclusive (no result: HCMV antiviral)
Cc1cccc(Cn2c(=O)n(CCC(=O)NCc3ccc4c(c3)OCO4)c(=O)c3sccc32)c1	none (no result: Pf growth 96h, Pf growth 48h, FBPA Giardia inh)
CCc1nnc(NC(=O)C2CCCN(c3nc(C)cc(C)n3)C2)s1 (centres undefined)	Pf growth 96h 4.7µM
O=C(OC[C@@H](O)CO)c1ccccc1Nc1ccnc2cc(Cl)ccc12	Pf growth 96h 1.6µM, Pf growth 48h inconclusive (no result: Sm TGR inh, HCMV antiviral)
Cc1cc2c(cc1S(=O)(=O)Nc1cccc(Cl)c1C)n(C)c(=O)c(=O)n2C	none (no result: Pf growth 96h, Pf growth 48h, FBPA Giardia inh)
COc1ccccc1C(=O)Nc1ccc2oc(-c3ccc(F)cc3)nc2c1	Pf growth 96h 10µM
O=C(NCCS(=O)(=O)N1CCCCCC1)c1ccc(F)cc1	none (no result: FBPA Giardia inh)
COc1cc(/C=N/NC(=O)c2cccc(NC(=O)c3ccccc3)c2)ccc1O	HCMV antiviral -81.8
CC(C(=O)Nc1cc([N+](=O)[O-])ccc1Cl)N1CCN(c2ccc(O)cc2)CC1 (centres undefined)	Pf growth 96h 13µM, HCMV antiviral inconclusive
Fc1ccccc1Cc1cn2cc(-c3ccc(Cl)cc3)nc2s1	none (no result: Pf growth 96h, Pf growth 48h, FBPA Giardia inh)
NC(=S)NN=Cc1nccc2c(N)cccc12	none (no result: Pf growth 96h, Pf growth 48h, Sm TGR inh, FBPA Giardia inh)
COc1cccc(CCNC(=O)CC2C(=O)NCCN2Cc2ccc(C)o2)c1 (centres undefined)	Pf growth 96h inconclusive, Sm TGR inh 50µM (no result: FBPA Giardia inh)
CCOC(=O)c1c(CC(C)C)csc1NC(=O)COC(=O)c1ccc(O)cc1	Pf growth 96h 9.3µM, Pf growth 48h inconclusive (no result: FBPA Giardia inh)
CC(C)C1NC(=O)[C@H](CCCCN)NC(=O)[C@@H](Cc2c[nH]c3ccccc23)NC(=O)[C@H](Cc2ccc(O)cc2)NC(=O)[C@H](C)N(C)C(=O)[C@H](Cc2ccccc2)NC1=O (some centres undefined)	none (no result: Pf growth 96h, Pf growth 48h, Sm TGR inh, HCMV antiviral)
CC(=O)c1ccc(NC(=O)NC2CC(=O)N(c3ccc4c(c3)OCCO4)C2)cc1 (centres undefined)	Pf growth 96h inconclusive, Pf growth 48h inconclusive (no result: FBPA Giardia inh)
O=C1CC(N2CCC(c3nc4ccccc4o3)CC2)C(=O)N1 (centres undefined)	Sm TGR inh 35µM, HCMV antiviral inconclusive
Cc1c(C(=O)NCc2ccc3c(c2)OCO3)sc(=O)n1Cc1ccc(-c2ccccc2)cc1	HCMV antiviral -67 (no result: Pf growth 96h, Pf growth 48h, Sm TGR inh, FBPA Giardia inh)
COc1ccc(CCNC(=O)CSc2nnc(-c3ccc(C)cc3)c(-c3ccc(C)cc3)n2)cc1OC	none (no result: Pf growth 96h, Pf growth 48h, FBPA Giardia inh)
COc1ccccc1CNc1nc(-c2cccnc2)nc2ccccc12	none (no result: Pf growth 96h, Pf growth 48h, Sm TGR inh, HCMV antiviral)
COc1ccc(C(=O)NCC(=O)NCC2(N(C)C)CCCCC2)cc1OC	Pf growth 96h inconclusive (no result: Pf growth 48h)
O=C(N/N=C/c1cn(-c2ccccc2)nc1-c1ccccc1)c1ccco1	Pf growth 48h 3.3µM
CCCC(=O)NCC(c1ccc2c(c1)OCO2)N1CCOCC1 (centres undefined)	none (no result: Pf growth 96h, Pf growth 48h, FBPA Giardia inh)
CCOC(=O)N1CCN(S(=O)(=O)c2ccc(C(=O)Nc3sc4c(c3C(=O)OC)CCN(C)C4)cc2)CC1	Pf growth 96h inconclusive, HCMV antiviral -61.8 (no result: FBPA Giardia inh)
COc1ccc(Cl)cc1N(C(C)=O)c1nc(C)cc(C)c1C#N	none
COc1cc2c(=O)c(C(=O)c3ccc(C)c(C)c3)cn(Cc3ccccc3)c2cc1OC	none (no result: Pf growth 96h, Pf growth 48h, FBPA Giardia inh)
